This note sets out measurements from PubChem BioAssay (EPA / NIEHS).

Active and inactive are the calls of the source. How the source made its calls: active means hit-call score of the fitted dose curve at least 0.9, where 1 is the maximum; inactive means score below 0.9.

The nature of the experiment: ATG_FoxO_CIS: Attagene CIS-FACTORIAL HepG2 Assay for human Forkhead box O (FoxO) (AID 2282943). The note with it: HepG2 Attagene cis-reporter, FoxO element, mRNA; actives raise or lower the signal. The procedure:
ATG_CIS is a cell-based, multiplexed-readout assay that uses HepG2, a human liver cell line, with measurements taken at 24 hours after chemical dosing in a 24-well plate.ATG_FoxO_CIS is one of 52 assay component(s) measured or calculated from the ATG_CIS assay. It is designed to make measurements of mRNA induction, a form of inducible reporter, as detected with fluorescence intensity signals by Reverse transcription polymerase chain reaction (RT-PCR) and Capillary electrophoresis technology.Data from the assay component ATG_FoxO_CIS was analyzed into 1 assay endpoint. This assay endpoint, ATG_FoxO_CIS, was analyzed with bidirectional fitting relative to DMSO as the negative control and baseline of activity. Using a type of inducible reporter, measures of mRNA for gain or loss-of-signal activity can be used to understand the reporter gene at the transcription factor-level as they relate to the gene FOXO1 and FOXO3. Furthermore, this assay endpoint can be referred to as a primary readout, because this assay has produced multiple assay endpoints where this one serves a reporter gene function. To generalize the intended target to other relatable targets, this assay endpoint is annotated to the dna binding intended target family, where the subfamily is forkhead box protein.
Human liver HepG2 cells are transiently transfected with multiple reporter transcription units (MRTUs) in 6-well plates using FuGene 6 reagent (Roche; 3 ml FuGene/1 mg DNA). The MRTU constructs are regulated by a cis-regulating element (promoter). […] A major difference between the CIS and TRANS system is that in CIS activities of endogenous TFs are measured, whereas the TRANS assay evaluates changes in activities of exogenous, chimeric NR-Gal4 proteins. […] At the end of 24 hour incubation, total RNA was isolated using TriZol reagent (Invitrogen). The isolated RNA is then reverse-transcribed using oligo(dT) primer and Mo-MLV reverse transcriptase (Invitrogen) with DNAse I (Ambion) treatment for 30 min. The one-tenth of the produced cDNA was amplified by PCR using Taq DNA polymerase (Invitrogen) and two reporter sequence-specific primers. The PCR products were fluorescently labeled by primer extension with 6-arboxyfluorescein (6-FAM) 5'-labeled reporter sequence-specific primer (2 min at 95 C, 20 s at 68 C and 10 min at 72 C) and these products were digested with 5U of HpaI (New England Biolabs) for 2h at 37 C. The fragments were purified using Qiaquick PCR columns (Qiagen), analyzed on an ABI 3130xL genetic analyzer (Applied Biosystems) with peak positions identified by using a set of X-rhodamine (ROX)-labeled MapMarker1000 molecular weight standards (BioVentures). The raw capillary electrophoresis data was processed using Attagraph software (Attagene).
Take `CC1CC(O)CC(C)(C)C1` (stereo not given): the molecule was called inactive.
Then `COC(=O)c1ccc(C)cc1C1=NC(C)(C(C)C)C(=O)N1` (stereo not given) (tested in a mixture with another compound), with “inactive”.
Then `CS(=O)(=O)c1ccc(C2=C(c3ccccc3)C(=O)OC2)cc1`, with “inactive”; and `Brc1ccc(Br)c(Br)c1`, with “inactive”; and `CCOc1ccc(NC(=O)CC(C)=O)cc1`, with “inactive”.
Then `CC(=O)O[C@@H]1C[C@@H]2CC[C@@]1(C)C2(C)C`, with “inactive”.
Regarding `CC(C)(CO)[C@@H](O)C(=O)NCCC(=O)O`, the call was inactive.
Turning to `CS(C)=O`, the call was inactive.
For `CCC1(C)NC(=O)NC1=O` (stereo not given), the molecule was called inactive.
Then `CCC(C)=O`, with “inactive”; and `CCCCOC(=O)CCCCCCCC(=O)OCCCC`, with “inactive”; and `C=CCN(CC=C)CC=C`, with “inactive”.
`CC(C)C(OC(=O)c1ccccc1)C(C)(C)COC(=O)c1ccccc1` (stereo not given): the molecule was classed as inactive.
Take `CN1CCOCC1`: the result was inactive.
On to `O=C1OC[C@H](Cc2cccc(O)c2)[C@H]1Cc1cccc(O)c1`, for which the call was inactive.
Then `Cc1ncc[nH]1`, with “inactive”; and `COc1ccccc1N=Nc1c(S(=O)(=O)O)cc2cc(S(=O)(=O)O)cc(NC(C)=O)c2c1O`, with “inactive”.
Then `c1ccc(CCc2ccccc2)cc1`, with “inactive”; and `Cc1c(OCC(F)(F)F)ccnc1CS(=O)c1nc2ccccc2[nH]1` (stereo not given), with “inactive”; and `CSCCC=O`, with “inactive”.
Then `CCCC(C)C(O)CC` (stereo not given), with “inactive”; and `O=C1CCCC=CCCCCCCCCCC1`, with “inactive”; and `CCCCC(CC)(CO)CO`, with “inactive”.
Consider `CC=CC=CCOC(=O)C(C)C`, for which the result was inactive.
Then `O=C(CC(=O)c1ccccc1)c1ccccc1`, with “inactive”.
Then `CCCOCCO`, with “inactive”; and `CC(C)=CCCC(C)CCOC=O` (stereo not given), with “inactive”; and `ON=C1CCCCC1`, with “inactive”.
Turning to `O=C(Nc1ccc2c(c1)Cc1ccccc1-2)C(F)(F)F`, the call was inactive.
Then `O=C(O)c1cccnc1C(=O)O`, with “inactive”; and `C#CC(C)(O)CC(C)C` (stereo not given), with “inactive”.
Then `CC(C)CC(C)CC(O)CC(C)C` (stereo not given), with “inactive”; and `CCCCC(CC)COC(=O)c1ccc(O)cc1` (stereo not given), with “inactive”; and `CCCCCCCCCCCCCCN(CCO)CCO`, with “inactive”.
Consider `CCCCCCCCCCCCCCCC(=O)OC/C=C(C)/C=C/C=C(C)/C=C/C1=C(C)CCCC1(C)C`, for which the outcome was inactive.
Then `Cc1cccc(Nc2ccccc2)c1`, with “inactive”; and `CCCCCc1ccco1`, with “inactive”; and `C=C(CC(=O)O)C(=O)O`, with “inactive”.
Consider `CCC1CCCCC1`, for which the molecule was classed as inactive.
Then `CCOC(=O)[C@@H](C)Oc1ccc(Oc2nc3ccc(Cl)cc3o2)cc1`, with “inactive”.
